PubChem BioAssay

Assay: compound effects on multiple myeloma cell viability – MM1S, calcein-AM fluorescence, 48 h, basal, profiling panel (AID 1165); note: test concentration not given here
Conditions: higher = more signal

SMILES	z-score
COCCOC(=O)N1C(=O)[C@@]2(c3cc(C#Cc4ccc(OC)cc4)ccc31)[C@H](C(N)=O)[C@H]1C(=O)O[C@H](c3ccccc3)[C@H](c3ccccc3)N1[C@@H]2c1ccccc1OCCO	-2.32
C=CCN1C(=O)[C@@]2(O[C@@H](CCO)[C@H]([Si](C)(C)c3ccc(OC)cc3)[C@H]2C)c2cc(NC(=O)c3ccc(OC)cc3)ccc21	-2.73
COC(=O)[C@@]1(Cc2ccc(F)cc2)[C@@H]2[C@@H](CC(=O)[C@H]2CC(=O)C(=O)N(C)C)CN1C(=O)c1ccccc1	-0.886
O=C1C2C=CC(C(O)c3ccc(F)cc3)N(Nc3ccccc3F)C2C(=O)N1c1ccccc1 (stereo not given)	-0.389
C=CCN(Cc1ccccc1)C(=O)C(c1cccs1)N(CCOCCO)C(=O)/C=C\C(=O)O (stereo not given)	1.62
C=C(CCCC)/C(=C/C[C@@H](OC(C)=O)c1ccccc1OCCO)c1cnc2ccccc2c1	-2.72
COc1cc2c(cc1OC)CN(C(=O)[C@@H]1[C@H]3C(=O)O[C@H](c4ccccc4)[C@H](c4ccccc4)N3[C@H](c3ccc(O)cc3)[C@@]13C(=O)Nc1ccc(C#CC4(O)CCCCCC4)cc13)CC2	0.132
COCCOC(=O)N1C(=O)[C@@]2(c3cc(C#Cc4ccc(OC)cc4)ccc31)[C@H](c1ccc(O)cc1)N1[C@H](c3ccccc3)[C@H](c3ccccc3)OC(=O)[C@H]1[C@@H]2C(=O)NC[C@H](O)c1ccccc1	-1
COCCOC(=O)N1C(=O)[C@@]2(c3cc(C#CC4=CCCCC4)ccc31)[C@H](C(=O)Nc1nc3ccccc3s1)[C@H]1C(=O)O[C@H](c3ccccc3)[C@H](c3ccccc3)N1[C@@H]2c1ccccc1OCCO	-1.59
CN(C)C(=O)[C@]1(Cc2ccccc2CN=[N+]=[N-])N=C(c2ccc(OCCCO)cc2)O[C@@H]1c1ccccc1CN=[N+]=[N-]	-2.26
COc1ccc([C@H]2OC[C@@H]3CC4(CC=CC4)C(=O)N32)cc1	-0.58
CCCC[C@@H]1C[C@H]1[C@@H](NC(=O)c1ccco1)c1ccc(C(=O)OC)cc1	-1.77
O=C1C[C@]2(c3ccc([N+](=O)[O-])cc3)C(=O)N(CCN3CCOCC3)c3cc(CO)ccc3[C@H]2N1C1CCCCC1	-0.121
O=C(O)[C@@]1(CCS(=O)(=O)c2ccccc2)COC(c2ccc(OCCCO)cc2)=N1	-1.69
COc1ccc(C(O)C2C=CC3C(=O)N(c4ccccc4)C(=O)C3N2Nc2ccccc2F)cc1OCc1ccccc1 (stereo not given)	0.0664
CC(=O)NCCCC[C@@H]1NC(=O)[C@@H]2C[C@H](C(=O)NCCCCN(C)C)[C@H](c3cccc(OCCO)c3)N2C1=O	-0.589
O=C1NC(=O)C2C1C=CC(C(O)C(c1ccccc1)c1ccccc1)N2Nc1ccc(Cl)cc1Cl (stereo not given)	-3.71
COC(=O)C(CC#Cc1ccc2c(c1)[C@]1(C(=O)N2)[C@H](c2ccc(O)cc2)N2[C@H](c3ccccc3)[C@H](c3ccccc3)OC(=O)[C@H]2[C@@H]1C(=O)Nc1nc2ccccc2s1)C(=O)OC	0.247
C=CCOC(=O)[C@H]1[C@@H]2C(=O)O[C@@H](c3ccccc3)[C@@H](c3ccccc3)N2[C@@H](c2ccc(OCCOC(=O)[C@@H]3C[C@@H]4C(=O)N5CCC[C@H]5C(=O)N4[C@@H]3c3cccc(OCCO)c3)cc2)[C@]12C(=O)Nc1ccccc12	-0.423
COc1cc(CO)cc(I)c1O[C@H]1C=C(C(=O)NCCO)C[C@@H](N(CCN2CCOCC2)C(=O)C2CCOC2)[C@@H]1O (stereo not given in full)	0.317
C=CCOC(=O)[C@@H]1[C@H]2C(=O)O[C@H](c3ccccc3)[C@H](c3ccccc3)N2[C@H](c2ccc(OCCOC(=O)[C@@H]3C[C@@H]4C(=O)N[C@@H](Cc5ccccc5)C(=O)N4[C@@H]3c3ccc(O)cc3)cc2)[C@@]12C(=O)Nc1ccc(I)cc12	0.67
C=CCNC(=O)[C@H]1[C@@H]2C(=O)O[C@@H](c3ccccc3)[C@@H](c3ccccc3)N2[C@@H](c2ccccc2OCCO)[C@]12C(=O)Nc1ccc(C#CC3=CCCCC3)cc12	-3.35
Cc1ccc(S[C@]2(C(=O)NCCN3CCOCC3)CC(=O)N(Cc3ccccc3Cl)[C@@H]2c2ccc(CO)cc2)cc1	0.368
COC(=O)[C@@]1(Cc2ccc(OC)cc2)[C@H]2c3cc(C(=O)N4CCCC4)n(Cc4ccccc4)c3C[C@H]2CN1C(=O)c1ccccc1	-1.63
CC(C)C(=C=CC[C@@H](O)c1ccccc1OCCO)CCO	-0.314
